This passage reports activation and Potency results from PubChem BioAssay AID602332 (National Center for Advancing Translational Sciences (NCATS), 2012).

Structures are written as SMILES. “And” between values parts separate entries of the source, which are not always exact repeats. Identical values can stand only once. Among all 420,000 compounds or so, about 75 (0.02%) were called active. This is one part of a sample in which actives are shown more often than they occur. Some compounds were tested as several samples or in several runs, with calls that do not always agree. Unmarked numbers belong to inactive results. Calls follow the shape of the dose curve; as a rule, active = well fitted activation curve with a large enough effect; inconclusive = small, poorly fitted or top-dose-only effect; inactive = no such curve, though single readings can be large or run the other way.
Potency is read from the fitted curve at half-maximal effect.

This assay in a line: qHTS for Inducers of the Endoplasmic Reticulum Stress Response (ERSR) in Human Glioma: qHTS. Also: nearly all actives have a fitted effect of over 35% in size. As to activation: % of control where 0% means no effect. The note with it: U87-MG GRP78 promoter luciferase reporter, 16 h; activation: active compounds read high. The text has this:
Primary protein unfolding takes place for many diseases, including diabetes and hypoxia, , and triggers a reaction in the cells called ER stress response (ERSR). ). ERSR is designed as a repair mechanism, but ultimately leads to cell death via apoptosis if conditions triggering protein unfolding persist (1). The molecular clue to ERSR activation is the enhancement of the expression of key molecular chaperones, including the glucose regulated protein (GRP) 78. GRP78 is the main sensor for protein folding and the main actuator of the ERSR.
In a collaboration between the Southern Research Institute and the NIH Chemical Genomics Center, a cell based screen was developed that reliably uses GRP78 as a sensor to identify small molecules as inducers of ERSR. In resting conditions, GRP78 binds proteins and acts as a natural repressor. Once unfolded proteins are present in the ER, GRP78 releases some of the repressors and binds to the unfolded proteins. The release of the repressors executes the ERSR program. Using a human glioma cell line in a miniaturized, luminescent format, a high-throughput screen was developed to identify actuators of the ERSR.
(1) Soboloff, J. and S. A. Berger (2002). "Sustained ER Ca2+ depletion suppresses protein synthesis and induces activation-enhanced cell death in mast cells." J Biol Chem 277(16): 13812-20.
NIH Chemical Genomics Center [NCGC]
NIH Molecular Libraries Probe Centers Network [MLPCN]
Assay Submitter (PI): Maurizio Grimaldi, Southern Research Institute
Stable transfected human glioma cell line, U87-MG, are dispensed at density 1000 cells/well into Greiner white solid bottom 1536-well assay plates. Compounds are transferred via Kalypsys pin tool equipped with 1536-pin array (10nl slotted pins, V&P Scientific, San Diego, CA). The assay plates will be incubated for 16 hours and developed by adding appropriate quantities of the Promega Bright Glo reagent. The plates will be incubated at room temperature for 10 minutes prior to being transferred into a ViewLux high-throughput CCD imager (PerkinElmer), wherein end-point measurements of luminescence are acquired.
For the molecule `O=C(NCCN1CCOCC1)c1cnn(-c2nccc(-c3cccs3)n2)c1C1CC1`, the activation is -4.37%.

`C/C(CCN1CCCCc2nc(C)c(C)cc21)=N\O[C@@H](C)c1cn([C@@H]2COC[C@@H]2O)nn1`: the activation is -4.19%.

In the case of `O=C1OCCC=C1[C@@H](O)CCc1ccccc1`, the activation is 3.05%.

Consider `Cn1c(=O)c(CCc2ccccc2)nc2cnc(Nc3ccccc3)nc21`, for which the activation was -3.93%.

Consider `O=C1c2c(O)cccc2[C@@H]([C@@H]2O[C@H](CO)[C@@H](O)[C@H](O)[C@H]2O)c2cc(CO)cc(O)c21`, for which the activation was -3.93%.

Take `CCc1noc(C)c1C(=O)NCCN1Cc2cc(OC)ccc2OC(CC)C1` (stereo not given): the activation is -4.48%.

Turning to `CCOC(=O)[C@]1(C(/C=C/c2ccco2)NC(=O)OC)CCCC1=O` (stereo not given in full), the activation is -4.35%.

Regarding `C#C[C@]1(O)CC[C@H]2[C@@H]3CCC4=CC(=O)CC[C@@H]4[C@H]3CC[C@@]21CC`, the Potency was 20 µM (active); the activation was 3.01% and -1.02%.

As for `O=C(c1cccc(Cn2cccn2)c1)N1CCOc2c(cc(-c3csc4ccccc34)cc2OC2CCOC2)C1` (stereo not given), the activation is -1.78%.

Turning to `CC1=C(/C=C/C(C)=C/C=C/C(C)=C/C=C/C=C(C)/C=C/C=C(C)/C=C/C(=O)[C@]2(C)C[C@@H](O)CC2(C)C)C(C)(C)C[C@H](O)C1`, the activation was -0.817%.

As to `COc1ccc2c(c1)NC(=O)C2CC(=O)N1CCOc2c(cc(-c3cnc4ccccc4c3)cc2OC)C1` (stereo not given), the activation was -6.72%.

As to `O=C(c1cn(CC2CCCN(Cc3cc4ccccc4s3)C2)nn1)N1CCCC1` (stereo not given), the activation is -4.62%.

As for `CO[C@H]1[C@H](NC(=O)C(C)C)c2ccccc2C12CCN(Cc1cnc(N(C)C)s1)CC2`, the activation is -3.14%.

For `COc1ccccc1C(=O)N[C@@H]1c2ccccc2C2(CCN(Cc3nc(C(C)C)cs3)CC2)[C@H]1O`, the activation was -7.22%.

`O=C(NCC1(N2CCCCC2)CCCCC1)c1cccc(S(=O)(=O)Nc2ccccc2Cl)c1`: the activation was -4.77%.

Regarding `CC1(C)OC(C(O)(c2ccccc2)c2ccccc2)C(C(O)(c2ccccc2)c2ccccc2)O1` (stereo not given), the activation was -4.02%.

For `O=C1NC(CC(=O)N2CCC(n3c(C4CCC4)nc4cccnc43)CC2)c2ccccc21` (stereo not given), the activation is -7.83%.

With `Fc1ccc(Cl)cc1-c1nc(Nc2ccncc2)c2nccnc2n1`, the activation was -1.14%.

Consider `CCOc1ccc2nc(N3CCCN(CCCn4cccn4)CC3)nc(C)c2c1`, for which the activation is 0.4%.

Regarding `COc1cc(=O)n2c(c1C(=O)N(C)Cc1nonc1C)CCN(C(=O)c1ccc(C)cc1C)CC2`, the activation was -4.93%.

With `CO[C@H]1COC(=O)[C@@H](OCc2ccccc2)/C=C\[C@H](C)[C@@H](OC)COC(=O)[C@H](OCc2ccccc2)/C=C\[C@@H]1C`, the activation was -0.0422%.

Regarding `COc1cc(C)c(CN2CCc3nnc(C(C)NC(=O)c4cccnc4)n3CC2)cc1C` (stereo not given), the activation was -0.402%.

For `CC(=O)Nc1ccccc1-c1nc(CNC(=O)c2ccc(Cl)cc2)c(C)o1`, the activation is -2.78%.

As for `COc1ccc(CN(C)CCn2cc(C(=O)N3CCSCC3)nn2)cc1C`, the activation was -2.77%.

Regarding `COc1ccccc1-c1ccc(C(=O)N(C)C(C)c2ccon2)c(N2CCN(c3ccccc3F)CC2)n1` (stereo not given), the activation is -4.71%.

Consider `Cc1cc(-c2ccnc(-n3ncc(C(=O)NCCc4ccncc4)c3C)n2)c(C)s1`, for which the activation was -1.46%.

Consider `C[C@H]1C[C@H]2[C@@H]3CCC4=CC(=O)C=C[C@]4(C)[C@@H]3C(=O)C[C@]2(C)[C@@]1(O)C(=O)CO`, for which the activation is -3.39%.

As to `Cc1ccc(Cn2cnc3c(cnn3C(C)(C)C)c2=O)c(F)c1`, the activation is -6.82%.

Turning to `CO/N=C(\C(=O)N[C@@H]1C(=O)N2C(C(=O)O)=C(Cn3nnc(C)n3)CS[C@H]12)c1csc(N)n1`, the activation is -1.86%.

As to `COCCN1CCN(C(=O)c2sc3ncnc(NCC4CCCO4)c3c2C)CC1` (stereo not given), the activation is -1.15%.

`COC(=O)c1ccccc1-c1cc(C)cc2c1OC(CNC(=O)C1CCOC1)C2` (stereo not given): the activation is -1.81%.

As for `Cc1ccc(/C=C(\C#N)C(=O)Nc2cc(C)ccc2C)cc1`, the activation was -3.56%.

Turning to `CC(=O)c1ccc(F)c(-c2cc(C)cc3c2OC(CNC(=O)Cc2c[nH]c4ccccc24)C3)c1` (stereo not given), the activation was 0.07%.

For `COC(=O)C1CCCCN1Cc1ccc2c(c1)CN(Cc1cc(OC)c3c(c1)OCO3)CCO2` (stereo not given), the activation is 0.195%.

On to `CCOc1ccc(S(=O)(=O)Nc2cccc(C(=O)NCC3(N4CCCCC4)CCCCC3)c2)cc1`, for which the Potency was 15.8 µM (active).

`COc1ccc(/C=C/NC(=O)c2ccc(OC)cc2)cc1`: the activation is -1.95%.

Turning to `COc1cccc([C@H]2Oc3ccc(OC)cc3/C(=N\OCC[C@@H]3C=C[C@H](OC(C)=O)[C@H](COC(C)=O)O3)[C@@H]2O)c1`, the activation was -2.8%.

For `O=c1cc(-c2ccc(O)cc2)oc2c(-c3cc(-c4cc(=O)c5c(O)cc(O)cc5o4)ccc3O)c(O)ccc12`, the activation is -1.39%.

For `CCCN(CC)[C@@H](CC)C(=O)Nc1c(C)cccc1C`, the activation is -4.31%.

In the case of `CC[C@H](C)[C@H](NC(=O)[C@H](Cc1cnc[nH]1)NC(=O)[C@@H](N)CCC(=O)O)C(=O)N1CCC[C@H]1C(=O)N[C@@H](C)C(=O)O`, the activation was -2.54%.

Consider `O=C(c1cccc(F)c1)N1CCC2(CCCN(Cc3ccncc3)C2)CC1`, for which the activation was -4.07%.

With `N#Cc1ccccc1-c1ccc2ncnc(NCc3cccnc3)c2c1`, the activation was -2.79%.

For `CCC1CN(CCNC(=O)c2ccsc2)Cc2cc(OC)ccc2O1` (stereo not given), the activation was -2.11%.

With `C=C1/C(=C\C=C2\CCCC3(C)C2CCC3C(C)/C=C/C(O)C2CC2)CC(O)CC1O` (stereo not given), the activation is -9.49%.

Take `Cc1ccc2c(C)nc(N3CCCC(C(=O)NC(C)(C)CO)C3)nc2c1` (stereo not given): the activation is -2.4%.

For the molecule `N[C@@H](C(=O)O)c1ccc(P(=O)(O)O)cc1`, the activation is -4.34%.

As for `Cc1cnc(-n2ncc(C(=O)N3CCN(C(C)C)CC3)c2-c2ccco2)nc1-c1ccc(F)cc1`, the activation was -4.71%.

`C=C(C)C1CC=C(CO)CC1` (stereo not given): the activation is -1.71%.

As to `Cc1[nH]c2c(C(=O)NCC3Cc4cccc(-c5cccnc5)c4O3)cccc2c1C` (stereo not given), the activation was -3.83%.

In the case of `C=C(C)C1CC=C(C)C(O)C1` (stereo not given), the Potency is 11.2 µM (active).

Turning to `CCOCCOC(=O)C(C)Oc1ccc(Oc2ncc(C(F)(F)F)cc2Cl)cc1` (stereo not given), the activation was 3.45%.

`CCOC(=O)Cc1cccc(-c2cc(CCCCCCc3ccc(O[C@H]4O[C@H](COC(C)=O)[C@@H](OC(C)=O)[C@H](OC(C)=O)[C@@H]4OC(C)=O)c(-c4cccc(CC(=O)OCC)c4)c3)ccc2O[C@H]2O[C@H](COC(C)=O)[C@@H](OC(C)=O)[C@H](OC(C)=O)[C@@H]2OC(C)=O)c1`: the activation is -3.38%.

For the molecule `CCC(C)C1OC2(C=CC1C)CC1CC(C/C=C(/C)C(OC3CC(OC)C(OC4CC(OC)C(NC(C)=O)C(C)O4)C(C)O3)C(C)/C=C\C=C3\COC4C(O)C(C)=CC(C(=O)O1)C34O)O2` (stereo not given), the activation is -10.3%.

With `COc1ccc(C)cc1N1C(=O)[C@@H]2C[C@H]1CN2Cc1cccc(OC)c1O`, the activation is -3.49%.

Regarding `CC[C@H](C)[C@H](NC(=O)[C@H](Cc1ccc(O)cc1)NC(=O)[C@@H](NC(=O)[C@H](CCCN=C(N)N)NC(=O)[C@@H](N)CC(=O)O)C(C)C)C(=O)N[C@@H](Cc1cnc[nH]1)C(=O)N1CCC[C@H]1C(=O)N[C@@H](Cc1ccccc1)C(=O)O`, the activation is -0.592%.

For `Cc1ccc(-c2ccc(C(=O)N3CCc4nnc(CNC(=O)c5ccccc5)n4CC3)cc2)cc1`, the activation was -3.28%.

As for `CCCCC(=O)OCC(=O)[C@H]1[C@H](C)C[C@@H]2[C@@H]3C[C@@H](F)C4=CC(=O)C=C[C@]4(C)[C@@]3(F)[C@@H](O)C[C@@]21C`, the activation is -0.711%.

Consider `CN1CCc2nc(-c3ccccc3)c(-c3ccccc3)cc2C1`, for which the activation is -5.76%.

Turning to `Cc1cc(-c2ccnc(-n3ncc(C(=O)NC(C)(C)CO)c3C3CC3)n2)c(C)s1`, the activation is -3.21%.

Regarding `O=c1cc(-c2ccc(O)cc2)oc2c([C@@H]3O[C@H](CO)[C@@H](O)[C@H](O)[C@H]3O)c(O)cc(O)c12`, the activation was -0.663%.

With `COc1ccc(C2CC(=O)c3c(O)cc(OC4OC(COC5OC(C)C(O)C(O)C5O)C(O)C(O)C4O)cc3O2)cc1O` (stereo not given), the activation is -4.13%.

On to `COCC1CCCN(Cc2ccc3c(c2)CN(C(=O)c2ccnn2C)CCO3)C1` (stereo not given), for which the activation is -2.07%.

Regarding `CO[C@@H]1COC(=O)[C@H](Cc2ccccc2)NC(=O)C/C=C\[C@@H](C)[C@H](OC)COC(=O)[C@@H](C)NC(=O)C/C=C\[C@H]1C`, the activation is -5.06% and -3.17%.

Take `COc1ccc2c(c1)CCc1cnc(-n3ncc(C(=O)NCc4cccnc4)c3C3CC3)nc1-2`: the activation was -2.79%.

Take `COc1ccc(CCNc2ncnc3sc(C(=O)N4CCCC4)c(C)c23)cc1OC`: the activation is -0.648%.

As to `c1ccc2c(Nc3ccncc3)nc(-c3ccc4c(c3)OCO4)nc2c1`, the activation was -6.62%.

As for `Cc1cccc(CNC(=O)c2cnn(-c3nccc(-c4ccccc4F)n3)c2C2CC2)n1`, the activation is -2.43%.

In the case of `CO[C@@]12[C@@H](COC(N)=O)C3=C(C(=O)C(C)=C(N)C3=O)N1C[C@@H]1N[C@@H]12`, the activation is -2.04%.

For `CN(C)c1ccc(/C=C/C=C/c2ccnc3ccccc23)cc1`, the activation is -3.58%.
